Source: PubChem BioAssay (NCI)
The panel holds about 83,000 compounds, 20% with a hit somewhere; the sample as a whole holds those more often.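 The test compound was applied at a single concentration to cells in 96-well plates for 48 hours, and percent growth was recorded.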 Active and inactive are the calls of the source. How the source made its calls: active means growth percent below 10; inactive means the rest.

Assays:
Assay in all cases: NCI-60 one-dose screen, 48 h (100 = growth as untreated, 0 = no growth, -100 = all killed)
Conditions in all cases: 10 µM unless noted
[1] = system: NCI-H23 lung
[2] = system: NCI-H226 lung
[3] = system: NCI-H322M lung
[4] = system: HOP-62 NSCLC
[5] = system: NCI-H460 lung
[6] = system: NCI-H522 lung
[7] = system: A549/ATCC NSCLC
[8] = system: 786-0 renal
[9] = system: COLO 205 colon
[10] = system: DU-145 prostate
[11] = system: K-562 leukemia
[12] = system: MALME-3M melanoma
[13] = system: MDA-MB-231 breast
[14] = system: RXF 393 renal
[15] = system: SF-268 CNS
[16] = system: SF-295 CNS
[17] = system: SF-539 CNS
[18] = system: UACC-257 melanoma
[19] = system: M14 melanoma

Measured: growth

CN1C(=O)N(C)C2C1NN=c1s/c(=C\c3ccc(C(F)(F)F)cc3)c(=O)n12 (stereo unspecified)
active: [6] 2.74% | [9] -0.525% | [10] 9.33% | [14] -3.65% | [17] 3.31%
inactive: [1] 39.5% | [2] 43.2% | [3] 32.4% | [4] 31.9% | [5] 11.7% | [7] 31.9% | [8] 25.5% | [11] 10.6% | [12] 56% | [13] 60.4% | [15] 45.1% | [16] 10.4% | [18] 44.6% | [19] 16%

Cc1ccc2c(C)c3c(ccc4ccccc43)c[n+]2c1
inactive: [1] 53.8% | [2] 83.7% | [3] 86.5% | [4] 45.7% | [5] 74.3% | [6] 74.2% | [7] 41.7% | [8] 70.3% | [9] 91.5% | [10] 85% | [13] 72.7% | [14] 104% | [15] 31.5% | [16] 36.4% | [17] 72.8% | [18] 69.2% | [19] 89%
active: [12] -8.06%

CN(C)CCCN1c2ccccc2CCc2ccccc21
inactive: [1] 129% | [2] 104% | [3] 108% | [4] 82.2% | [5] 113% | [6] 88.2% | [7] 95.8% | [8] 95.7% | [9] 78% | [10] 113% | [11] 94.9% | [12] 151% | [13] 79% | [14] 78.6% | [15] 95.1% | [16] 106% | [17] 117% | [18] 103% | [19] 128%

CC(C)CCSc1nc(-c2ccc(F)cc2)c(C#N)c(N2CCCCC2)n1
inactive: [1] 90.6% | [2] 88.8% | [3] 94.5% | [4] 102% | [5] 93.1% | [6] 78.8% | [7] 83.3% | [8] 98.5% | [9] 103% | [10] 97% | [11] 78.8% | [12] 93.9% | [13] 88% | [14] 94.3% | [15] 97.3% | [16] 103% | [17] 107% | [18] 84.7% | [19] 99.2%

CC(=O)c1ccc(N2C(=O)c3ccc(Oc4ccccc4)cc3C2=O)cc1
inactive: [1] 101% | [2] 98.8% | [3] 106% | [4] 99.9% | [5] 105% | [6] 93.1% | [7] 109% | [8] 108% | [9] 116% | [10] 103% | [11] 119% | [12] 106% | [13] 113% | [14] 112% | [15] 100% | [16] 81.1% | [17] 107% | [18] 118% | [19] 98.8%

CCCCCCCCCCCC1=NC(C)(C)CN1C(C)C
active: [9] -53.7% | [14] 5.65% | [18] -9.06% | [19] -26.6%
inactive: [1] 49.8% | [2] 89.1% | [3] 97.7% | [4] 54.6% | [5] 50.4% | [6] 43% | [7] 61.1% | [8] 54.5% | [10] 68.9% | [12] 59.8% | [13] 53.7% | [15] 71.9% | [16] 62.6% | [17] 55.6%

N/C(=C\C(=O)n1nc(-c2ccccc2)cc1N)c1ccccc1
active: [6] -22.3%
inactive: [1] 58.3% | [2] 73.4% | [3] 65.4% | [4] 64% | [5] 36% | [7] 55.1% | [8] 65% | [9] 41.6% | [10] 58.2% | [11] 25.6% | [12] 42.6% | [13] 51.5% | [14] 77.2% | [15] 63.8% | [16] 44.5% | [17] 59.4% | [18] 58.3% | [19] 31.6%

CN1CCCN(CCNc2nccc(-c3c(-c4cccc(O)c4)nc4sccn34)n2)S1(=O)=O
inactive: [1] 67.1% | [2] 72.4% | [3] 47.9% | [4] 84.4% | [5] 40.2% | [6] 59.3% | [7] 45.8% | [8] 42.2% | [9] 29.3% | [10] 54.7% | [13] 44.9% | [14] 41.3% | [15] 71.5% | [16] 57.8% | [17] 57.8% | [18] 36.8%
active: [12] 9.87% | [19] -0.122%

C=C(c1ccc(C(=O)NCCCn2ccnc2)cc1)c1cc2c(cc1C)C(C)(C)CCC2(C)C
inactive: [1] 44% | [2] 72.3% | [3] 42.8% | [4] 18% | [5] 13.9% | [6] 10.2% | [7] 40.3% | [9] 10.3% | [10] 34% | [13] 28.7% | [14] 35.8% | [15] 38.5% | [18] 99.2%
active: [8] -17% | [12] -1.54% | [16] -29.6% | [17] 2.41% | [19] -76.4%

CSc1ccc(/C=C2\C=C(CC(=O)NCc3ccc(C(=O)c4ccccc4)cc3)c3cc(F)ccc32)cc1
inactive: [3] 39.4% | [12] 49.3% | [18] 55.2%
active: [1] -23.2% | [2] -40.8% | [4] -7.82% | [5] -43.7% | [6] -38.5% | [7] -0.932% | [8] -25.7% | [9] -75.6% | [10] -34.3% | [13] -7.54% | [14] -34.1% | [15] 1.28% | [16] -20.2% | [17] -36.2% | [19] -33.2%

CC(C)(C)c1nn(-c2ccccc2)c2c1C(=O)CSC(c1ccccc1Cl)N2 (stereo unspecified)
inactive: [1] 38.3% | [2] 36.4% | [3] 35.1% | [4] 27.6% | [5] 22.4% | [6] 11.7% | [7] 39.8% | [8] 25.7% | [10] 26.7% | [12] 53.5% | [13] 66% | [15] 50.4% | [17] 15.7% | [18] 77.4% | [19] 11.2%
active: [9] 2.17% | [14] -10.4% | [16] -13.4%

CCOC(=O)C1=C(C(=O)OCC)N(c2cc(OC)c(OC)c(OC)c2)C(N)=C(C#N)C1c1cc(=O)[nH]c2ccccc12 (stereo unspecified)
inactive: [1] 104% | [2] 96.7% | [3] 97.3% | [4] 92.4% | [5] 105% | [6] 90.2% | [7] 105% | [8] 101% | [9] 111% | [10] 104% | [12] 104% | [13] 87.8% | [14] 99.5% | [15] 91.1% | [16] 94.3% | [17] 87.7% | [18] 101% | [19] 105%

COc1ccccc1CNCCCN1C(=O)c2ccc3c4c(ccc(c24)C1=O)C(=O)N(CCCCNCCCN)C3=O
active: [1] -41.7% | [3] 5.96% | [5] -38.5% | [6] -78.4% | [9] -83.7% | [10] -72.6% | [12] -95.6% | [13] 9.1% | [14] -4.56% | [15] 2.12% | [17] -61.1% | [18] -95% | [19] -49.3%
inactive: [2] 62.6% | [4] 40.1% | [7] 33% | [8] 40% | [16] 54.8%

C=C(C)[C@@H]1CC[C@]2(C(=O)NS(=O)(=O)c3ccccc3)CC[C@]3(C)[C@H](CC[C@@H]4[C@@]5(C)CC[C@H](OC(=O)NS(=O)(=O)c6ccccc6)C(C)(C)[C@@H]5CC[C@]43C)[C@@H]12
active: [1] -9.55% | [4] -13.4% | [5] -53.8% | [8] -43.5% | [14] -25.9% | [16] 1.73% | [17] -34.3%
inactive: [2] 30.9% | [3] 34.1% | [6] 16.7% | [7] 18.3% | [9] 31.8% | [10] 43.3% | [12] 11.3% | [13] 39.7% | [15] 41.4% | [18] 27.8% | [19] 12.8%

CCc1c(C)c2ccc(O)c(-c3cc(-c4ccccc4)c(C#N)c(=O)[nH]3)c2oc1=O
inactive: [1] 89% | [2] 83.8% | [3] 95% | [4] 89.4% | [5] 112% | [6] 109% | [7] 90% | [8] 105% | [9] 115% | [10] 96.7% | [12] 107% | [13] 72.6% | [14] 99.2% | [15] 108% | [16] 97.4% | [17] 113% | [18] 123% | [19] 102%

CCOC(=O)C1=C(C)NC(=S)NC1c1ccccc1 (stereo unspecified)
active: [13] -95.7%
inactive: [1] 108% | [2] 91.6% | [3] 108% | [4] 101% | [5] 104% | [6] 91.6% | [7] 109% | [8] 101% | [9] 120% | [10] 109% | [12] 101% | [14] 117% | [15] 91.7% | [16] 103% | [17] 97.2% | [18] 101% | [19] 107%

O=C1OCC2=C1C(c1ccccc1)c1cc3c(cc1N2CCO)CCC3 (stereo unspecified)
active: [1] -0.519% | [5] -37.3% | [6] -31.4% | [8] 8.65% | [9] -81.7% | [10] 2.03% | [16] -21.8% | [17] -50.5% | [19] -15.1%
inactive: [2] 27% | [3] 34.2% | [4] 20.9% | [7] 34.6% | [12] 50.2% | [13] 16.4% | [14] 11% | [15] 39.2% | [18] 61.7%
